# Assay results as given in the supplement of paper PMC6555819.
# Assays:
# Assay in all cases: PBM binding z-score (relative to random genomic background probes); higher = stronger binding; sequences stand for … in GC…GCGATTGACAGCGTAGAATGAAGG
# [1] = test system: FXR:RXRa (NR concentration 270 nM, RXRa partner concentration 90 nM)
# Method in brief: (§1)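 Antibodies against each partner of ligand-free nuclear receptor dimers (one per run) detected binding on custom Agilent 4×180K protein-binding microarrays after 1 h incubation. The double-stranded probes had 34-nt variable regions carrying direct-repeat seeds, single-nucleotide variants, half-site ablations and random human genomic background sequences. Binding z-scores, from regression-normalized fluorescence, use the random background probes as reference.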
# [2] = test system: LXRa:RXRa (NR concentration 270 nM, RXRa partner concentration 90 nM)
# Method in brief: as §1
# [3] = test system: LXRa homodimer (NR concentration 270 nM)
# Method in brief: as §1
# [4] = test system: LXRb:RXRa (NR concentration 270 nM, RXRa partner concentration 90 nM)
# Method in brief: as §1
# [5] = test system: LXRb homodimer (NR concentration 270 nM)
# Method in brief: as §1
# [6] = test system: PPARa:RXRa (NR concentration 270 nM, RXRa partner concentration 90 nM)
# Method in brief: as §1
# [7] = test system: PPARg:RXRa (NR concentration 180 nM, RXRa partner concentration 90 nM)
# Method in brief: as §1
# [8] = test system: PPARg:RXRa 270nM:90nM, anti-RXR (NR concentration 270 nM, RXRa partner concentration 90 nM)
# Method in brief: as §1
# [9] = test system: PPARg:RXRa 30nM:10nM, anti-RXR (NR concentration 30 nM, RXRa partner concentration 10 nM)
# Method in brief: as §1
# [10] = test system: PPARg:RXRa 90nM:30nM, anti-RXR (NR concentration 90 nM, RXRa partner concentration 30 nM)
# Method in brief: as §1
# [11] = test system: PPARg:RXRa DBDmut IVT, anti-RXR (DBD mutation: RXRa K156A/R161A, NR concentration 270 nM, RXRa partner concentration 90 nM)
# Method in brief: as §1
# [12] = test system: PPARg:RXRa IVT, anti-PPARg (NR concentration 270 nM, RXRa partner concentration 90 nM)
# Method in brief: as §1
# [13] = test system: PPARg DBDmut:RXRa IVT, anti-PPARg (DBD mutation: PPARg1 K132A/R137A, NR concentration 270 nM, RXRa partner concentration 90 nM)
# Method in brief: as §1
# [14] = test system: PPARg DBDmut IVT, anti-PPARg (DBD mutation: PPARg1 K132A/R137A, NR concentration 270 nM)
# Method in brief: as §1
# [15] = test system: PPARg homodimer (NR concentration 180 nM)
# Method in brief: as §1
# [16] = test system: PXR:RXRa (NR concentration 270 nM, RXRa partner concentration 90 nM)
# Method in brief: as §1
# [17] = test system: PXR homodimer (NR concentration 270 nM)
# Method in brief: as §1
# [18] = test system: RARa:RXR (NR concentration 270 nM, RXRa partner concentration 90 nM)
# Method in brief: as §1
# [19] = test system: RARa homodimer (NR concentration 270 nM)
# Method in brief: as §1
# [20] = test system: RARb:RXRa (NR concentration 270 nM, RXRa partner concentration 90 nM)
# Method in brief: as §1
Sequence,PBM binding z-score [1],PBM binding z-score [2],PBM binding z-score [3],PBM binding z-score [4],PBM binding z-score [5],PBM binding z-score [6],PBM binding z-score [7],PBM binding z-score [8],PBM binding z-score [9],PBM binding z-score [10],PBM binding z-score [11],PBM binding z-score [12],PBM binding z-score [13],PBM binding z-score [14],PBM binding z-score [15],PBM binding z-score [16],PBM binding z-score [17],PBM binding z-score [18],PBM binding z-score [19],PBM binding z-score [20]
TAGCCTAGGTCATGCGGGCCCGTATAGTGTCGGC,3.96,3.12,0.169,1.59,0.214,3.37,1.74,2.29,0.0314,1.22,1.87,3.05,-0.348,0.0155,0.405,1.07,-0.531,2,-0.428,3.62
ATCTCTGGGTAAAGATAGTTCAGTGAATGCAAAT,-0.122,3.7,0.422,0.738,0.449,0.473,0.419,0.54,0.327,0.434,1.83,1.65,1.05,1.76,0.681,1.17,0.829,0.549,1.1,0.828
GCAGACAGGTGAATCGCAGGTAACTCAGGGTGGC,-0.281,-0.0182,-0.726,-0.203,-1.12,0.748,0.386,-0.0895,-0.47,-0.296,0.726,0.657,-0.695,-0.904,-0.727,-0.313,-0.959,0.0382,-0.689,0.443
